Assay outcomes as filed in PubChem.
The list is not random: actives were taken first. Their share in the collection is about 2.1%.
aSyn rescue – rescues yeast growth from alpha-synuclein toxicity; Yeast expressing alpha-synuclein, growth rescue, BacTiter-Glo, 24 h; Potency, µM (top dose mostly 46.1 µM), for the others: top-dose growth rescue (activation), hits mostly activators; hit rate 0.14% among 370,000; further: % of control where 0% means no effect; nearly all actives have a fitted effect of over 65% in size
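Readout is rescue of growth in alpha-synuclein-expressing yeast, so inhibitors of toxicity appear as activators. Growth after 24 hr at 30 deg C in galactose medium is quantified by luminescence.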
Abeta yeast res – restores growth of yeast expressing A-beta42 peptide; yeast expressing A-beta42, growth rescue, OD600, 48 h; response scale: 0% DMSO, 100% iron-clioquinol control; Potency, µM (doses to about 46.1 µM), most hits filed as activators; hit rate 0.063% among 410,000; AID 1347071; further: nearly all actives have a fitted effect of over 55% in size
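Yeast A-beta toxicity model in growth medium with pinned compounds, 48 h at 30 C; growth read as absorbance at 600 nm. Normalized to FeCl3/clioquinol equimolar mix (positive) and DMSO (negative).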
TDP43 rescue – rescues yeast growth from TDP-43 toxicity | TDP-43 expressing yeast growth rescue, BacTiter-Glo, 24 h | Potency, µM (doses to about 46.1 µM), for inactives: at the top dose growth rescue (activation), hits mostly activators | hit rate 1.8% among 410,000; further: % of control where 0% means no effect; nearly all actives have a fitted effect of over 50% in size
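Growth rescue of TDP-43-toxic yeast measured as ATP luminescence (BacTiter-Glo). Cells grown to mid-log in raffinose, induced in galactose at OD600=0.02, exposed to compound 24 hr at 30 deg C.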
FUS suppressor – FUS proteinopathy suppression in yeast | S. cerevisiae FUS-expressing, growth rescue, OD600, 24 h | Potency, µM (series often up to 76.6 µM), hits mostly activators | hit rate 0.24% among 390,000 | AID 1347120;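 further: plate controls were DMSO vehicle for no effect and reference control for full effect; nearly all actives have a fitted effect of over 55% in size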
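Steps: raffinose overnight preculture; dilution to OD 0.005 in 2% galactose minimal medium; compound addition (concentration series); 24hr at 30C, 99% humidity; absorbance read at 600 nm.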
Numbers without * were called inactive; i = inactive; u = inconclusive; x = no result given; ! = not confirmed by another sample; [ ] = remark or other dose. The call rests on the fitted dose curve; in most records, active means well fitted curve in the direction sought with a large enough effect; inconclusive means small, poorly fitted or top-dose-only effect, or another doubt; inactive means no such curve, though single readings can be large; an effect the other way counts as inactive or inconclusive. Potency means the concentration at half of the fitted maximal effect.

SMILES	aSyn rescue	Abeta yeast res	TDP43 rescue	FUS suppressor
C=CCC[C@@H](Cc1ccc(F)cc1)C(=O)OC[C@@H](NC(=O)[C@@H](CC=C)CC(=O)N[C@@H](CO)Cc1ccccc1)C(C)(C)C	-1.5%	i	22.8%	i
CCCCCCOc1ccc(/C=C/C(=O)Nc2sc3c(c2C(=O)OC)CCC3)cc1OC	x	i	17.8µM*	i
O=C(Nc1ccsc1C(=O)NC1CC1)c1ccccc1	-11.5%	i	12.6µM*	i
O=C1[C@@H]2CSC(c3ccc(F)cc3)N2C(=O)N1c1ccc(Cl)cc1 (stereo not given in full)	x	i	14.1µM*	i
O=[N+]([O-])c1ccccc1S(=O)(=O)N1CCC(c2cn3ccccc3n2)CC1	x	x	x	i
COc1ccc(NC(C)(C)c2nnnn2-c2c(C)cccc2C)cc1	11.0%	i	12.6µM*	i
COc1ccc(NC(=O)c2nn(C)c3c2CSc2ccc(C)cc2-3)cc1OC	x	i	22.4µM*	i
Cc1ccc(CN(C#N)c2nc(C)cc(C)n2)cc1	5.7%	i	35.5µM*	i
O=S(=O)(c1ccc(Cl)cc1)N1CCN(c2nc(-c3ccccc3)nc3ccccc23)CC1	-1.0%	x	x	x
O=C(CCl)N1c2ccccc2Oc2ccc3ccccc3c21	-42.6%	i	u	u
CC1=C(C(=O)N2CCCCC2)C2(CCC(C)CC2)OC1=O (stereo not given)	-0.6%	i	0.0%	i
CCC(=O)Nc1cccc(-c2cn3ccsc3n2)c1	2.0%	i	12.3%	i
O=C(CCCCCN1CCN(c2ccccc2-c2ccccc2)CC1)NC1CCCc2ccccc21 (stereo not given)	-19.2%	x	x	x
O=C(/C=C/c1ccc(Cl)cc1)Nc1ccccc1N1CCOCC1	-0.2%	i	14.1%	i
Cc1cccc(C)c1Cn1c(C)c(C(=O)NCc2ccc([N+](=O)[O-])cc2)sc1=O	9.1%	i	11.2µM*	u
O=C1CCC[C@H]2C[C@H](NCc3cccs3)CC[C@]23CCCN13	x	x	x	i
CN(C(=O)c1ccc2c(c1)C(=O)N(CCC1=CCCCC1)C2=O)C1CCCCC1	7.3%	i	22.4µM*	i
COc1cccc(-c2nnc(SCC(=O)Nc3ccc(Oc4ccccc4)cc3)n2Cc2ccco2)c1	x	x	x	i
Cc1nc(NC(=S)Nc2ccccc2)sc1C	-1.2%	11.2µM*	u	i
CC(C)NC(=O)NC(=O)COC(=O)c1ccc(OC(F)(F)F)cc1	6.5%	10µM*	u	x
COc1ccc(C2c3c(n(C)c4ccccc34)C(=O)N2CC(=O)Nc2cccc(Cl)c2)cc1 (stereo not given)	x	i	1.9%	i
O=C(CSCc1ccccc1)N=Nc1c(O)[nH]c2ccccc12	0.1%	i	-0.6%	x
CCCCn1c(SCC(=O)c2ccc(O)c(O)c2)nc2ccsc2c1=O	5.6%	i	20µM*	x
O=C(C1CCN(c2cncnc2)CC1)N1CCOCC1	x	x	x	i
COc1ccc(C)cc1NC(=O)C(Sc1nnc(-c2ccncc2)n1-c1ccc(Cl)cc1)c1ccccc1 (stereo not given)	6.7%	i	-1.1%	22.4µM*
SMILES	aSyn rescue	Abeta yeast res	TDP43 rescue	FUS suppressor
O=C(OCn1ncc(Cl)c(Cl)c1=O)c1ccccc1Cl	11.3%	i	5.62µM*	i
CS(=O)(=O)c1nc(-c2ccc(F)cc2)cc(C(F)(F)F)n1	8.3%	i	-2.8%[0.397 µM]	i
Cc1nc(Nc2ccccc2)sc1C(=O)c1ccc(F)cc1	-0.4%	i	22.4µM*	i
CCOC(=O)/C=C/C(=O)Nc1ccc(Oc2ccccc2)cc1	-16.6%	i	17.8µM*	i
CSc1ccc(/C=C/C(=O)OCC(=O)NC2CC2)cc1	8.2%	i	22.4µM*	i
Cc1cccc(NC(=S)NNC(=O)c2ccc3c(c2)OCO3)c1	-13.3%	i	3.5%	x
Cc1ccc(O)c(-c2cc(C(F)(F)F)[nH]n2)c1	2.8%	u	17.8µM*	i
Cc1cccc2sc(NC(=O)CCn3cccc3)nc12	-1.2%	u	u	i
Cc1ccc(C)n1-c1ccc(C(=O)N2CCOCC2)cc1	-0.7%	i	-19.9%	35.5µM*
CCOC(=O)c1c(N2C(=O)CC(Sc3ccccc3C(=O)O)C2=O)sc(C)c1C (stereo not given)	8.6%	u	14.1µM*	i
CCOC(=O)CS(=O)(=O)c1nc(-c2ccc(F)cc2)cc(C(F)(F)F)n1	6.6%	i	22.4µM*	i
CCOC(=O)[C@]12CCCC=C1N(Cc1ccco1)C(=O)[C@H](CC(=O)N1CCC(c3ccccc3)CC1)C2	2.0%	i	14.1%	i
O=C1CS(=O)(=O)C2(C(=O)N(Cc3ccccc3)c3ccccc32)N1c1ccc(F)c(Cl)c1 (stereo not given)	11.8%	i	20µM*	i
